# Results filed as inconclusive are left out. The source made the active and inactive calls. Calls come from the whole dose curve.
# Test: VSVG counterscreen qHTS to identify inhibitors of SARS-CoV-2 cell entry (AID 1645847); note: nearly all actives have a fitted effect of over 65% in size
# Settings: VSV-G pseudotyped particle entry, luciferase; series mostly up to 57.2 µM
# In short: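 HEK293-ACE2 cells (Expi293F stably expressing human ACE2) were pretreated with compound for 1 h at 37 °C, then infected with MLV-based VSV-G pseudotyped particles for 48 h. Luciferase luminescence was normalized to VSV-G PP and bald PP wells.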
# Potency is the fitted concentration of half-maximal effect.
row,Compound,Potency
1,CON(C)C(=O)N1N=C(c2cc(F)ccc2F)S[C@@]1(CCCN)c1ccccc1,24.1 nM (active)
2,CCC(=O)OCC(=O)C1(OC(=O)CC)C(C)CC2C3CCC4=CC(=O)C=CC4(C)C3(F)C(O)CC21C (configuration not stated),1920 nM (active)
3,CN1C(=O)[C@@H](NC(=O)c2cc(Cc3ccccc3)on2)COc2ccccc21,inactive
4,Cn1cc(/C=C2\C(=O)Nc3cccnc32)c2ccccc21,152 nM (active)
5,CCc1ccc(N(CC(C)C)S(=O)(=O)c2ccc(OCC3CCOCC3)c(CO)c2)cc1,24100 nM (active)
6,Nc1ccn([C@@H]2C(F)=C(CO)[C@@H](O)[C@H]2O)c(=O)n1,3040 nM (active)
7,Cc1c[nH]c2ncnc(N3CCC(CN)(C(=O)Nc4cccc(OC(=O)N(C)C)c4)CC3)c12,inactive

# From PubChem BioAssay (NCATS)
